Test systems include SR leukemia; RPMI-8226 leukemia; OVCAR-8 ovarian; OVCAR-5 ovarian; OVCAR-4 ovarian; SK-OV-3 ovarian; IGROV1 ovarian; OVCAR-3 ovarian; HS 578T breast; NCI/ADR-RES ovarian; T-47D breast; BT-549 breast; MDA-MB-435 melanoma; SW-620 colon; MCF7 breast; HCT-116 colon; HCC-2998 colon; KM12 colon.
What all share (assay): NCI-60 one-dose screen, 48 h (100 = growth as untreated, 0 = no growth, -100 = all killed)
Holding throughout (conditions): 10 µM unless noted

This is part of a sample that, as a whole, favours compounds with a hit. Of some 83,000 tested, about 20% had one in any assay.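 Compound tested at a single concentration for 48 hours in 96-well plates; a percent growth value below 10 was scored as active.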 A number with no mark means an inactive call. Calls of active or inactive are those of the source.

Turning to `Cc1c(O)c(N=Nc2ccc(C(=O)O)c(O)c2)c2ccccc2c1O`, the growth was 85.8% with SR leukemia; 106% in the assay with RPMI-8226 leukemia; 96.9% with OVCAR-8 ovarian; 25.5% in the assay with OVCAR-5 ovarian; 107% with OVCAR-4 ovarian; 95.5% in the assay on SK-OV-3 ovarian. The growth in the assay on IGROV1 ovarian was -25.9% (active); in the assay with OVCAR-3 ovarian, 108%; in the assay on HS 578T breast, 94.7%; in the assay with NCI/ADR-RES ovarian it was 110%; in the assay with T-47D breast, 112%; with BT-549 breast it was 89.3%. Besides, the growth with MDA-MB-435 melanoma was 106%; in the assay on SW-620 colon, 84.8%; in the assay on MCF7 breast it was 101%; with HCT-116 colon, 98.1%; with HCC-2998 colon, 118%; with KM12 colon it was 98.3%.

Take `Nc1cc(N)c2nc(NCCc3ccc(Cl)c(Cl)c3)cnc2c1`: the growth was -69.7% (active) in the assay on SR leukemia; -48.9% (active) with RPMI-8226 leukemia; 32.6% in the assay on OVCAR-8 ovarian; 31% in the assay on OVCAR-5 ovarian; -96.7% (active) in the assay with OVCAR-4 ovarian; 88.8% in the assay on SK-OV-3 ovarian. Also, the growth in the assay with IGROV1 ovarian is 21.3%; in the assay on OVCAR-3 ovarian, -43.4% (active); with HS 578T breast, 62.1%; in the assay on NCI/ADR-RES ovarian, 89.6%; in the assay with T-47D breast, -27.2% (active); in the assay with BT-549 breast it was 96.6%. Further, the growth with MDA-MB-435 melanoma was -50% (active); in the assay on MCF7 breast, -43.5% (active); with HCT-116 colon it was -42.5% (active); with HCC-2998 colon, 44.7%; in the assay with KM12 colon, 35.6%.

For the molecule `COc1ccc2nc3cc(Cl)ccc3c(NCCCNC(C)=O)c2c1`, the growth was 21% in the assay on SR leukemia; 37.2% with RPMI-8226 leukemia; 26.8% in the assay on OVCAR-8 ovarian; 39.1% in the assay on OVCAR-5 ovarian; 49.2% with OVCAR-4 ovarian; 49.7% in the assay on SK-OV-3 ovarian. In addition, the growth is 36.2% with IGROV1 ovarian; 45.8% in the assay on OVCAR-3 ovarian; 60.4% with HS 578T breast; 41.4% with NCI/ADR-RES ovarian; 38.1% with T-47D breast; 88.7% in the assay on BT-549 breast. Besides, the growth in the assay with MDA-MB-435 melanoma is 41.3%; with SW-620 colon it was 27%; in the assay with MCF7 breast, 15.8%; in the assay on HCT-116 colon, 21%; in the assay with HCC-2998 colon, 50.3%; with KM12 colon it was 30.7%.

In the case of `O=C(/C=C/c1ccc(Br)cc1)c1ccccc1`, the growth in the assay with SR leukemia is 4.53% (active); in the assay with RPMI-8226 leukemia, 1.56% (active); in the assay on OVCAR-8 ovarian, 91.9%; in the assay on OVCAR-5 ovarian, 113%; in the assay with OVCAR-4 ovarian, 96.3%; with SK-OV-3 ovarian, 111%. The growth is 87.3% in the assay with IGROV1 ovarian; 93.3% with OVCAR-3 ovarian; 100% in the assay on HS 578T breast; 99.5% with NCI/ADR-RES ovarian; 74.8% in the assay with T-47D breast; 95.8% with BT-549 breast. Besides, the growth in the assay on MDA-MB-435 melanoma was 87.6%; with SW-620 colon, 65.6%; in the assay on MCF7 breast, 8.28% (active); in the assay on HCT-116 colon, 61.6%; in the assay with HCC-2998 colon, 99.4%; in the assay with KM12 colon, 39.6%.

`CCCCCCCCCCCCCCCCNC(=S)N/N=C/c1ccc(OC)cc1`: the growth in the assay on SR leukemia is 106%; with RPMI-8226 leukemia, 93.2%; with OVCAR-8 ovarian, 92.1%; with OVCAR-5 ovarian, 105%; in the assay on OVCAR-4 ovarian, 113%; with SK-OV-3 ovarian, 114%. Moreover, the growth was 106% in the assay with IGROV1 ovarian; 110% in the assay on OVCAR-3 ovarian; 107% in the assay with HS 578T breast; 101% in the assay on NCI/ADR-RES ovarian; 103% in the assay on T-47D breast; 104% in the assay with BT-549 breast. The growth in the assay on MDA-MB-435 melanoma is 107%; in the assay with SW-620 colon it was 107%; in the assay with MCF7 breast, 102%; with HCT-116 colon, 89.6%; in the assay on HCC-2998 colon, 113%; with KM12 colon it was 97.9%.

As for `COc1ccc(Cn2cc3c(c2-c2ccccc2)CCc2cnoc2-3)cc1N`, the growth with SR leukemia is 11.8%; in the assay with RPMI-8226 leukemia, 23.5%; in the assay with OVCAR-8 ovarian it was 30%; in the assay with OVCAR-5 ovarian it was 54.5%; in the assay on OVCAR-4 ovarian, 44.5%; in the assay with SK-OV-3 ovarian, -4.08% (active). Moreover, the growth is 3.29% (active) with IGROV1 ovarian; -19.5% (active) in the assay on OVCAR-3 ovarian; 10.4% in the assay on HS 578T breast; -1.43% (active) in the assay with NCI/ADR-RES ovarian; 37.2% in the assay with T-47D breast; 36.2% in the assay on BT-549 breast. The growth in the assay on MDA-MB-435 melanoma was -27.9% (active); in the assay on SW-620 colon, 23.5%; in the assay on MCF7 breast it was 16%; in the assay on HCT-116 colon, 9.53% (active); in the assay with HCC-2998 colon it was -1.21% (active); in the assay on KM12 colon it was 6.52% (active).

`COc1cc(NC(C)CCCN)c2nc(C)ccc2c1OC` (stereo not drawn): the growth in the assay on SR leukemia was 17.7%; with RPMI-8226 leukemia, 69.1%; in the assay on OVCAR-8 ovarian, 119%; in the assay on OVCAR-5 ovarian it was 95.6%; in the assay with OVCAR-4 ovarian, 94.6%; in the assay on SK-OV-3 ovarian it was 107%. Also, the growth was 103% in the assay with IGROV1 ovarian; 64.1% with OVCAR-3 ovarian; 105% in the assay on HS 578T breast; 101% in the assay on NCI/ADR-RES ovarian; 90.5% in the assay with T-47D breast; 103% in the assay with BT-549 breast. The growth is 121% in the assay with MDA-MB-435 melanoma; 104% in the assay with SW-620 colon; 47.1% with MCF7 breast; 102% in the assay with HCT-116 colon; 87.2% in the assay with HCC-2998 colon; 103% in the assay with KM12 colon.

Regarding `CC(O)CN(CC(C)O)N(CC(C)O)CC(C)O` (stereo not drawn), the growth in the assay on SR leukemia is 94.2%; with RPMI-8226 leukemia it was 98.9%; in the assay with OVCAR-8 ovarian it was 97.9%; in the assay with OVCAR-5 ovarian, 101%; in the assay on OVCAR-4 ovarian, 98.2%; with SK-OV-3 ovarian, 109%. The growth with IGROV1 ovarian is 113%; in the assay with OVCAR-3 ovarian, 109%; with HS 578T breast, 108%; in the assay on NCI/ADR-RES ovarian, 106%; in the assay with T-47D breast, 105%; in the assay on BT-549 breast it was 94.9%. Besides, the growth was 104% in the assay on MDA-MB-435 melanoma; 104% in the assay with SW-620 colon; 101% in the assay on MCF7 breast; 102% in the assay on HCT-116 colon; 107% with HCC-2998 colon; 109% with KM12 colon.

The record behind these values is PubChem BioAssay (NCI).
